Assay results reported in PubChem BioAssay (NCI).
This is part of a sample that, as a whole, favours compounds with a hit. Of some 83,000 tested, about 20% had one in any assay.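 The endpoint reported here, percent growth, reads 100 for growth as untreated, 0 for no net growth and -100 for all cells dead.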 Values without a mark were called inactive. Activity calls are given as the source filed them. Rule for the calls: active = growth percent below 10; inactive = the rest.

How the values were obtained:
Assay in all cases: NCI-60 one-dose screen, 48 h (100 = growth as untreated, 0 = no growth, -100 = all killed)
Details in all cases: 10 µM
NCI-H23 lung = test system: NCI-H23 lung
NCI-H226 lung = test system: NCI-H226 lung
NCI-H322M lung = test system: NCI-H322M lung
NCI-H460 lung = test system: NCI-H460 lung
NCI-H522 lung = test system: NCI-H522 lung
786-0 renal = test system: 786-0 renal
COLO 205 colon = test system: COLO 205 colon
DU-145 prostate = test system: DU-145 prostate
K-562 leukemia = test system: K-562 leukemia
MALME-3M melanoma = test system: MALME-3M melanoma
MDA-MB-231 breast = test system: MDA-MB-231 breast
RXF 393 renal = test system: RXF 393 renal
SF-268 CNS = test system: SF-268 CNS
SF-295 CNS = test system: SF-295 CNS
SF-539 CNS = test system: SF-539 CNS
UACC-257 melanoma = test system: UACC-257 melanoma
M14 melanoma = test system: M14 melanoma
HOP-62 NSCLC = test system: HOP-62 NSCLC
HOP-92 NSCLC = test system: HOP-92 NSCLC
A549/ATCC NSCLC = test system: A549/ATCC NSCLC

Row | SMILES | growth (NCI-H23 lung) [%] | growth (NCI-H226 lung) | growth (NCI-H322M lung) [%] | growth (NCI-H460 lung) | growth (NCI-H522 lung) | growth (786-0 renal) [%] | growth (COLO 205 colon) | growth (DU-145 prostate) | growth (K-562 leukemia) [%] | growth (MALME-3M melanoma) [%] | growth (MDA-MB-231 breast) [%] | growth (RXF 393 renal) | growth (SF-268 CNS) [%] | growth (SF-295 CNS) | growth (SF-539 CNS) | growth (UACC-257 melanoma) [%] | growth (M14 melanoma) | growth (HOP-62 NSCLC) [%] | growth (HOP-92 NSCLC) [%] | growth (A549/ATCC NSCLC) [%]
1 | CCOC(=O)c1cc2cccc(OC)c2oc1=O | 110 | 106% | 107 | 110% | 83.5% | 95.5 | 123% | 123% | 99 | 115 | 107 | 122% | 111 | 130% | 107% | 98.2 | 99.4% |  |  | 
2 | CCOC(=O)CSc1c([N+](=O)[O-])ncn1C | 95.6 | 105% |  | 104% | 99.9% | 111 | 110% | 105% | 109 | 80.4 | 96.5 | 103% | 103 | 102% | 94.3% | 94.6 | 94.1% | 98.6 | 113 | 97.6
3 | CCC/C=C(/C(C)=O)C(=O)OCC | 107 | 95.7% | 110 | 114% | 111% | 113 | 113% | 114% | 104 | 118 | 105 |  | 84.5 | 282% | 117% | 81.2 | 118% |  |  | 90.8
4 | NC(=S)NN=C1CCCC1 | 83.2 | 95.6% |  | 104% | 99.8% | 106 | 101% | 96.8% | 65.7 | 85.3 | 95 | 107% | 89.3 | 95.7% | 110% | 66.9 | 83.1% | 95 | 82.1 | 81.1
5 | O=C(/C(=N/O)c1ccccc1)c1ccccc1 | 105 | 91.2% | 95.8 | 108% | 109% | 98.1 | 115% | 111% | 120 | 82 | 98.5 | 102% | 100 | 94.4% | 104% | 97 | 108% |  |  | 98.1
6 | Cc1cc(=O)n(-c2ccc(F)cc2)[nH]1 | 103 | 98.3% | 95.6 | 106% | 97.6% | 105 | 107% | 109% | 99.1 | 102 | 105 | 93.5% | 101 | 86.8% | 90.8% | 103 | 108% |  |  | 102
7 | O=C(O)c1ccccc1NCc1ccco1 | 90.9 | 92.6% | 102 | 102% |  | 97.2 | 126% | 118% | 104 | 108 | 104 |  | 111 | 114% | 103% | 143 | 102% |  |  | 102
8 | CN(C)c1ccc(C(c2ccc(O)cc2)c2ccc(N(C)C)cc2)cc1 | 104 | 92.9% |  | 98.6% | 81.1% | 105 | 101% | 101% | 49.9 | 91.5 | 87.3 | 112% | 92.1 | 103% | 104% |  | 89.3% | 99.7 | 90.9 | 
9 | CC(=O)OC(C(=O)O)c1ccccc1 (stereo not drawn) | 111 | 110% |  |  | 107% | 109 | 118% | 106% | 108 |  | 105 | 112% | 101 | 113% | 111% | 106 | 110% | 112 | 80.4 | 106
10 | CC1(C)/C(=C\CO)C2CCC1C2 (stereo not drawn) | 103 | 98.1% |  | 115% | 88.8% | 101 | 111% | 120% | 105 | 103 | 112 | 113% | 111 | 120% | 109% | 132 | 103% | 96.8 |  | 
11 | COCCCC/C(=N\OCCN)c1ccc(C(F)(F)F)cc1 | 100 | 101% |  | 106% |  | 100 | 101% | 123% |  | 112 | 74 | 97.4% | 102 | 90.3% | 109% | 106 | 109% |  | 63.2 | 102
12 | O=C(NCO)c1ccccc1 | 109 | 101% |  | 105% |  | 108 | 106% | 99.8% | 94.5 | 91.3 | 117 | 119% | 103 | 110% | 108% | 111 | 106% |  |  | 106
13 | COC(=O)Nc1nc2ccc(C(=O)c3cccs3)cc2[nH]1 | 14.2 | 0.146% (active) |  | 7.45% (active) |  | 19 | -40% (active) | -1.55% (active) |  | 36.2 | 24 | 44.9% | 36.9 | -9.66% (active) | 10.3% | 56 | 3.53% (active) |  | 63.9 | 19.5
14 | Nc1ccc(C(=O)c2ccc(N)c(Br)c2)cc1Br | 44.4 | 65.3% |  | -0.543% (active) | -36.1% (active) | 34 | -30.6% (active) |  | 15.7 | 78.8 | 24.8 | -17.4% (active) |  | 17.6% | -11.2% (active) | 67.1 |  |  | 34.7 | 17.9
15 | O=C1N(C[P+](c2ccccc2)(c2ccccc2)c2ccccc2)CCCN1C[P+](c1ccccc1)(c1ccccc1)c1ccccc1 | 109 | 102% |  | 107% | 108% | 103 |  | 117% | 93.9 | 103 | 90.8 | 113% | 115 | 96.4% | 106% | 101 | 98.2% |  | 79.5 | 101
16 | O=[N+]([O-])c1cccc2nsnc12 | 108 | 93.9% |  | 103% | 103% | 114 | 107% | 114% | 111 |  | 112 | 118% | 101 |  | 108% | 87.8 | 101% | 99.5 |  | 104
17 | NC(C(=O)O)C(O)c1ccco1 (stereo not drawn) | 108 | 96.6% |  | 108% | 137% | 98.3 | 102% | 115% | 105 | 98.6 | 117 | 105% | 116 | 108% | 110% | 102 | 105% | 104 |  | 102
18 | O=C(NCc1ccco1)Nc1c(Cl)cc(Cl)cc1Cl | 104 | 99.6% |  | 103% |  | 97.2 | 107% | 113% | 106 | 97.3 | 101 | 107% | 104 | 93.5% | 94.7% |  | 99.3% | 97.3 | 79.6 | 102
19 | CCOC(=O)C(CCC(C)C)C(=O)OCC | 103 | 98.2% |  | 106% |  | 113 | 110% | 107% | 103 | 108 | 109 | 110% | 92.5 | 102% | 107% | 97.5 |  | 105 | 93.6 | 102
